Counter-ions that a name gives are not always drawn.
Legend:
Details in all cases: incubation time: 27 h, anaerobic, 37 °C;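 for the amine columns active = adjusted P below 0.05 in both replicates with a change the same way and a mean fold change under 0.8 or over 1.25; inactive = the rest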
[1] = tested on: Clostridium sporogenes DSM 1664; assay: growth (OD595) fold change vs plate DMSO controls (fold change (ratio)); higher = more growth
Summary of the method: (§1)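 Growth is the fold change relative to the median of plate DMSO controls. Readings came from anaerobic mGAM cultures in 96-well plates grown for 27 h at 37 °C and read at 595 nm. They were blank-subtracted, corrected for compound background with 20 µM compound solutions in water, and converted to OD with a calibration factor of 5. Values are means of 2 biological replicates, and fold changes above 1.5 were set to NA.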

Escherichia coli IAI1 [2] = assay: as above
Summary of the method: as §1

[3] = tested on: Klebsiella aerogenes DSM 30053; assay: as above
Summary of the method: as §1

[4] = tested on: Ruminococcus gnavus DSM 108212; assay: as above
Summary of the method: as §1

[5] = tested on: Klebsiella aerogenes DSM 30053; assay: fold change of Histamine concentration vs plate DMSO controls (fold change (ratio)); higher = more amine produced, active = hit call of the paper (significant change in both replicates, either direction)
Summary of the method: (§2)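 Amines were quantified by LC–triple-quadrupole MS in dynamic MRM mode against external calibration curves, with drift correction within each batch. The samples were whole anaerobic mGAM cultures of four gut bacterial strains, grown for 27 h at 37 °C in 80 µL wells and extracted with cold acetonitrile/methanol with 0.1% formic acid, then centrifuged. Values are reported as fold change over DMSO controls on the same plate. The mean of 2 biological replicates is given.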

[6] = tested on: Clostridium sporogenes DSM 1664; assay: fold change of Tryptamine concentration vs plate DMSO controls (fold change (ratio)); higher = more amine produced, active = hit call of the paper (significant change in both replicates, either direction)
Summary of the method: as §2

[7] = tested on: Ruminococcus gnavus DSM 108212; assay: as above
Summary of the method: as §2

Escherichia coli IAI1 [8] = assay: fold change of Putrescine concentration vs plate DMSO controls (fold change (ratio)); higher = more amine produced, active = hit call of the paper (significant change in both replicates, either direction)
Summary of the method: as §2

[9] = tested on: Klebsiella aerogenes DSM 30053; assay: as above
Summary of the method: as §2

Escherichia coli IAI1 [10] = assay: fold change of Cadaverine concentration vs plate DMSO controls (fold change (ratio)); higher = more amine produced, active = hit call of the paper (significant change in both replicates, either direction)
Summary of the method: as §2

[11] = tested on: Klebsiella aerogenes DSM 30053; assay: as above
Summary of the method: as §2

[12] = tested on: Ruminococcus gnavus DSM 108212; assay: fold change of 2-Phenylethylamine concentration vs plate DMSO controls (fold change (ratio)); higher = more amine produced, active = hit call of the paper (significant change in both replicates, either direction)
Summary of the method: as §2

Row | Compound | growth [1] | growth (Escherichia coli IAI1 [2]) | growth [3] | growth [4] | fold change of Histamine concentration [5] | fold change of Tryptamine concentration [6] | fold change of Tryptamine concentration [7] | fold change of Putrescine concentration (Escherichia coli IAI1 [8]) | fold change of Putrescine concentration [9] | fold change of Cadaverine concentration (Escherichia coli IAI1 [10]) | fold change of Cadaverine concentration [11] | fold change of 2-Phenylethylamine concentration [12]
1 | Cc1nc2ccccn2c(=O)c1CCN1CCC(C(=O)c2ccc(F)cc2)CC1 [Pirenperone] (20 µM) | 0.963 | 1.01 | 1.01 | 1.05 | 1.06 (inactive) | 0.996 (inactive) | 0.997 (inactive) | 0.995 (inactive) | 1.01 (inactive) | 1.03 (inactive) | 0.983 (inactive) | 0.969 (inactive)
2 | CC(=O)N(CC(C)C(=O)O)c1c(I)cc(I)c(N)c1I (stereo not given) [Iocetamic acid] (20 µM) | 0.863 | 1.01 | 0.986 | 0.975 | 1.04 (inactive) | 1.05 (inactive) | 0.971 (inactive) | 1.09 (inactive) | 1 (inactive) | 0.988 (inactive) | 0.987 (inactive) | 0.924 (inactive)
3 | O=C(NCc1ncc(C(F)(F)F)cc1Cl)c1c(Cl)cccc1Cl (20 µM) | 1 | 0.98 | 1 | 1.03 | 1.01 (inactive) | 0.989 (inactive) | 1.01 (inactive) | 1.01 (inactive) | 1.02 (inactive) | 1.01 (inactive) | 1.01 (inactive) | 0.956 (inactive)
4 | CCOC1O[C@H]([C@@H](COCc2ccccc2)OCc2ccccc2)[C@H](OCc2ccccc2)[C@H]1O (stereo not given in full) [Tribenoside] (20 µM) | 0.917 | 0.959 | 0.99 | 0.972 | 1.06 (inactive) | 0.969 (inactive) | 0.966 (inactive) | 1 (inactive) | 1.03 (inactive) | 1.01 (inactive) | 0.987 (inactive) | 0.961 (inactive)
5 | O=C(N[C@H](CO)[C@H](O)c1ccc([N+](=O)[O-])cc1)C(Cl)Cl [Chloramphenicol] (20 µM) | 1.25 | 0.0503 | 0.0799 | 1.08 | 0.0535 (active) | 0.64 (inactive) | 0.168 (active) | 0.245 (active) | 0.512 (active) | 0.0844 (active) | 0.383 (active) | 0.182 (active)
6 | Cn1ccnc1S [Methimazole] (20 µM) | 1.17 | 1.11 | 0.998 | 1.13 | 1.04 (inactive) | 0.989 (inactive) | 0.998 (inactive) | 1.17 (inactive) | 1 (inactive) | 0.976 (inactive) | 0.984 (inactive) | 0.993 (inactive)
7 | Clc1ccc(COC(Cn2ccnc2)c2ccc(Cl)cc2Cl)c(Cl)c1 (stereo not given) [Miconazole] (20 µM) | 1.25 | 1.18 | 1.01 | 0.232 | 0.926 (inactive) | 0.725 (active) | 0.257 (active) | 1.2 (inactive) | 0.99 (inactive) | 0.974 (inactive) | 1.01 (inactive) | 0.277 (active)
8 | C[C@H](Cc1cc2c(c(C(N)=O)c1)N(CCCO)CC2)NCCOc1ccccc1OCC(F)(F)F [Silodosin] (20 µM) | 1 | 1 | 1.02 | 1.11 | 0.918 (inactive) | 1.08 (inactive) | 1.01 (inactive) | 0.941 (inactive) | 0.992 (inactive) | 1.02 (inactive) | 1.02 (inactive) | 0.999 (inactive)
9 | CC[C@H](C)C(=O)O[C@H]1C[C@@H](C)C=C2C=C[C@H](C)[C@H](CC[C@@H]3C[C@@H](O)CC(=O)O3)[C@H]21 [Lovastatin] (20 µM) | 1.13 | 1 | 0.995 | 1.16 | 1.05 (inactive) | 0.945 (inactive) | 0.995 (inactive) | 0.975 (inactive) | 1.02 (inactive) | 1.01 (inactive) | 0.999 (inactive) | 0.984 (inactive)
10 | Cn1cc([S+](C)[O-])c(=O)c2ccc(F)cc21 (stereo not given) [Flosequinan] (20 µM) | 0.995 | 1 | 1.01 | 1.06 | 1.03 (inactive) | 0.946 (inactive) | 0.958 (inactive) | 0.994 (inactive) | 1.02 (inactive) | 1.04 (inactive) | 0.999 (inactive) | 0.938 (inactive)
11 | CC(C)(O)c1ccccc1CC[C@@H](SCC1(CC(=O)O)CC1)c1cccc(/C=C/c2ccc3ccc(Cl)cc3n2)c1 [Montelukast] (20 µM) | 0.909 | 1 | 1.02 | 0.923 | 1.07 (inactive) | 0.587 (active) | 0.851 (inactive) | 0.994 (inactive) | 1.05 (inactive) | 1.03 (inactive) | 1.01 (inactive) | 0.842 (inactive)
12 | C1CCC(C(CC2CCCCN2)C2CCCCC2)CC1 (stereo not given) [Perhexiline maleate] (20 µM) | 1.14 | 1 | 1 | 0.952 | 0.983 (inactive) | 1.03 (inactive) | 0.771 (active) | 1.05 (inactive) | 1.01 (inactive) | 1.05 (inactive) | 1 (inactive) | 0.892 (inactive)
13 | CN(C)CCCOc1nn(Cc2ccccc2)c2ccccc12 [Benzydamine hydrochloride] (20 µM) | 1.1 | 0.95 | 0.978 | 1.04 | 1.05 (inactive) | 0.95 (inactive) | 0.986 (inactive) | 0.983 (inactive) | 1.03 (inactive) | 0.967 (inactive) | 1.01 (inactive) | 0.92 (inactive)
14 | Nc1c2c(nc3ccccc13)CCCC2 [Tacrine hydrochloride] (20 µM) | 0.896 | 0.951 | 0.932 | 0.696 | 1.05 (inactive) | 1.03 (inactive) | 1.12 (inactive) | 0.945 (inactive) | 0.94 (inactive) | 1.04 (inactive) | 1.15 (inactive) | 1.32 (active)
15 | C[C@@H]1C[C@H]2[C@@H]3CCC4=CC(=O)C=C[C@]4(C)[C@@]3(Cl)[C@@H](O)C[C@]2(C)[C@@]1(OC(=O)c1ccco1)C(=O)CCl [Mometasone furoate] (20 µM) | 1.08 | 0.984 | 1.14 | 1.04 | 0.923 (inactive) | 0.991 (inactive) | 0.889 (inactive) | 1.02 (inactive) | 1 (inactive) | 1.03 (inactive) | 1.03 (inactive) | 0.898 (inactive)
16 | Cc1ncc([N+](=O)[O-])n1C [Dimetridazole] (20 µM) | 0.0144 | 1.02 | 0.995 | 0.811 | 0.868 (inactive) | 0.0153 (active) | 0.218 (active) | 1.05 (inactive) | 1.01 (inactive) | 1.07 (inactive) | 1.01 (inactive) | 0.218 (active)
17 | NC(=O)c1ncn([C@@H]2O[C@H](CO)[C@@H](O)[C@H]2O)n1 [Ribavirin] (20 µM) | 1.13 | 0.988 | 0.979 | 0.942 | 0.947 (inactive) | 1.01 (inactive) | 0.994 (inactive) | 0.781 (inactive) | 0.973 (inactive) | 1.09 (inactive) | 1.01 (inactive) | 0.967 (inactive)
18 | Clc1cccc(Cl)c1NC1=NCCN1 [Clonidine hydrochloride] (20 µM) | 0.856 | 0.984 | 0.989 | 0.99 | 1.04 (inactive) | 0.953 (inactive) | 1.09 (inactive) | 0.995 (inactive) | 1.01 (inactive) | 0.996 (inactive) | 0.992 (inactive) | 1.08 (inactive)
19 | CCc1ccc(C(=O)C(C)CN2CCCCC2)cc1 (stereo not given) [Eperisone Hydrochloride] (20 µM) | 1.04 | 0.959 | 0.959 | 0.991 | 0.995 (inactive) | 1.04 (inactive) | 0.954 (inactive) | 0.986 (inactive) | 0.98 (inactive) | 0.992 (inactive) | 0.991 (inactive) | 1.02 (inactive)
20 | CCCc1nc2c(C)cc(-c3nc4ccccc4n3C)cc2n1Cc1ccc(-c2ccccc2C(=O)O)cc1 [Telmisartan] (20 µM) | 0.962 | 0.99 | 1.02 | 0.953 | 1.02 (inactive) | 0.911 (inactive) | 0.966 (inactive) | 1.04 (inactive) | 1.01 (inactive) | 1.05 (inactive) | 0.996 (inactive) | 1.01 (inactive)
21 | CCN(CC)Cc1cc(Nc2ccnc3cc(Cl)ccc23)ccc1O [Amodiaquine dihydrochloride dihydrate] (20 µM) | 0.973 | 0.964 | 0.915 | 1.02 | 1.03 (inactive) | 1.01 (inactive) | 1.01 (inactive) | 0.928 (inactive) | 1.01 (inactive) | 0.967 (inactive) | 0.978 (inactive) | 1.03 (inactive)
22 | CN(C)CCN(Cc1cccs1)c1ccccn1 [Methapyrilene hydrochloride] (20 µM) | 1.04 | 1 | 1 | 1.2 | 0.994 (inactive) | 1.02 (inactive) | 1.05 (inactive) | 0.892 (inactive) | 0.993 (inactive) | 1.18 (inactive) | 0.985 (inactive) | 1.08 (inactive)
23 | [S] (20 µM) | 1.07 | 0.919 | 0.964 | 0.976 | 0.924 (inactive) | 0.999 (inactive) | 1.01 (inactive) | 1.02 (inactive) | 0.962 (inactive) | 0.951 (inactive) | 1 (inactive) | 1.02 (inactive)
24 | Nc1c2ccccc2nc2ccccc12 [Aminacrine] (20 µM) | 0.903 | 1.11 | 0.922 | 1.45 | 1.07 (inactive) | 0.923 (inactive) | 0.911 (inactive) | 1.15 (inactive) | 0.952 (inactive) | 1.29 (active) | 0.964 (inactive) | 0.947 (inactive)
25 | CC(C)(C)NCC(O)c1ccc(O)c(CO)c1 (stereo not given) [Salbutamol] (20 µM) | 1.05 | 0.99 | 1.03 | 0.843 | 1.08 (inactive) | 0.999 (inactive) | 1.03 (inactive) | 1.04 (inactive) | 1.02 (inactive) | 1 (inactive) | 0.998 (inactive) | 1.03 (inactive)

— the supplement of paper PMC12494721
